Article PMC7862700, “An all-to-all approach to the identification of sequence-specific readers for epigenetic DNA modifications on cytosine”

Columns and labels:
Assay in all cases: DAPPL (digital affinity profiling via proximity ligation, sequencing); 10 mM Tris-HCl pH 7.5, 50 mM NaCl, 1 mM DTT, 4% glycerol, room temperature, 30 min; GST-TFs on glutathione beads, 16-mer random dsDNA library, 0.1% formaldehyde crosslink after washing; high values mean tight binding
[1] = target: T1, FLI1 (Homo sapiens, UniProt Q01543 1-452); conditions: protein: recombinant; tags: N-terminal GST; dsDNA, one strand shown
T1 sequence: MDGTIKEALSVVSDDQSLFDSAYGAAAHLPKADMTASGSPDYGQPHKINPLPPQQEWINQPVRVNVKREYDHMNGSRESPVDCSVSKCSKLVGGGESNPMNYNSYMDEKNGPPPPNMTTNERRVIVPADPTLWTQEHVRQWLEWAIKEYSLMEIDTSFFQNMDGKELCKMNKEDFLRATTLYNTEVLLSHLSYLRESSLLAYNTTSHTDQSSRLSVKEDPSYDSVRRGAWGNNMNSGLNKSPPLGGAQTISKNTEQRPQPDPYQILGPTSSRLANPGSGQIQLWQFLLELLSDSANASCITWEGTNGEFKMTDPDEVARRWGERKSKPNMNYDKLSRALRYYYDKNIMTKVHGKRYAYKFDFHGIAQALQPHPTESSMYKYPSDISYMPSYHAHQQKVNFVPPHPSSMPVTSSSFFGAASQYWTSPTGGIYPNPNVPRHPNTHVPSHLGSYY
Method in brief: (§1)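 Binding signal is given per hexamer as its read frequency for a factor divided by its frequency in the tag-only sample. GST-fused human transcription factors were expressed in yeast, captured on glutathione beads, barcoded with DNA and pooled with that sample, then incubated with 200 nmole of a 16-mer random double-stranded DNA library in Tris/NaCl/DTT/glycerol buffer for 30 min at room temperature. The pools were then washed, crosslinked, proximity-ligated, amplified by PCR and sequenced on an Illumina NextSeq500.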

[2] = target: T2, ELK1 (Homo sapiens, UniProt P19419 1-428); conditions: protein: recombinant; tags: N-terminal GST; dsDNA, one strand shown
T2 sequence: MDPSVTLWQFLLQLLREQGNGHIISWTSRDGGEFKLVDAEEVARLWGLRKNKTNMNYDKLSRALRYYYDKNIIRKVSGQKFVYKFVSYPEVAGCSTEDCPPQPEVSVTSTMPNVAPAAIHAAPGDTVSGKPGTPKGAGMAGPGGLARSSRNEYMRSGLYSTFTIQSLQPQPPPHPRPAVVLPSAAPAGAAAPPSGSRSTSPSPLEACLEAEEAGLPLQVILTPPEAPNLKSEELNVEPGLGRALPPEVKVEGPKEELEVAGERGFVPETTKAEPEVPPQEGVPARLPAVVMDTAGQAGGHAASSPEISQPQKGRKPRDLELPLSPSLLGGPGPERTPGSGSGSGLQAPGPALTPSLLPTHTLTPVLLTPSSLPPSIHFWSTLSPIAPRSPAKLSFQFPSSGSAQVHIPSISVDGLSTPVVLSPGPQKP
Method in brief: as §1

[3] = target: T3, GABPA (Homo sapiens, UniProt Q06546 1-454); conditions: protein: recombinant; tags: N-terminal GST; dsDNA, one strand shown
T3 sequence: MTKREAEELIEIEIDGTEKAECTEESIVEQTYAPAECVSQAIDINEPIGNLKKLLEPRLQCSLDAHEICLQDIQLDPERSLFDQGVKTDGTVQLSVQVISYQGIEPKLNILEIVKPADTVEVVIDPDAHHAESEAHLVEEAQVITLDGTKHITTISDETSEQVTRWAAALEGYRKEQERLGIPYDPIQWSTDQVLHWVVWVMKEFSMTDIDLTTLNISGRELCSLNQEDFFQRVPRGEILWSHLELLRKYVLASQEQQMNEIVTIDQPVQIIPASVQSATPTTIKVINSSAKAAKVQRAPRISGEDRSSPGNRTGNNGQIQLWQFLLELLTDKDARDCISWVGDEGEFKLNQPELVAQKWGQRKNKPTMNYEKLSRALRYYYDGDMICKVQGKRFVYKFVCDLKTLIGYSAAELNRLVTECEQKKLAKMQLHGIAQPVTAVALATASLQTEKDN
Method in brief: as §1

[4] = target: T4, ERG (Homo sapiens, UniProt P11308 1-479); conditions: protein: recombinant; tags: N-terminal GST; dsDNA, one strand shown
T4 sequence: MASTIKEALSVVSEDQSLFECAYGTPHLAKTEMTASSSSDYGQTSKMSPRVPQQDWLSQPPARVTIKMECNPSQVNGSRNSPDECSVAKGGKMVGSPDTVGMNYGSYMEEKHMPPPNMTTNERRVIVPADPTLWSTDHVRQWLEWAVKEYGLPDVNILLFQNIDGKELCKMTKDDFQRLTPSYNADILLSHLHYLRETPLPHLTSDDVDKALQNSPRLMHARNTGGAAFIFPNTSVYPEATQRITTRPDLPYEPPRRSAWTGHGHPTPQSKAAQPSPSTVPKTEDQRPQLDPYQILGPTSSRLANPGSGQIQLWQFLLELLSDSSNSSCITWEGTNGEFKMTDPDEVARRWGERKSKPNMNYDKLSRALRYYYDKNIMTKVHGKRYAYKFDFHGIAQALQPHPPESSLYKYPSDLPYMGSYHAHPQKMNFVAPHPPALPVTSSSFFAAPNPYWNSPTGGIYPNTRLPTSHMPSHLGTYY
Method in brief: as §1

[5] = target: ELF1 (Homo sapiens, UniProt P32519 1-619); conditions: protein: recombinant; tags: N-terminal GST; dsDNA, one strand shown
ELF1, sequence (P32519 whole entry): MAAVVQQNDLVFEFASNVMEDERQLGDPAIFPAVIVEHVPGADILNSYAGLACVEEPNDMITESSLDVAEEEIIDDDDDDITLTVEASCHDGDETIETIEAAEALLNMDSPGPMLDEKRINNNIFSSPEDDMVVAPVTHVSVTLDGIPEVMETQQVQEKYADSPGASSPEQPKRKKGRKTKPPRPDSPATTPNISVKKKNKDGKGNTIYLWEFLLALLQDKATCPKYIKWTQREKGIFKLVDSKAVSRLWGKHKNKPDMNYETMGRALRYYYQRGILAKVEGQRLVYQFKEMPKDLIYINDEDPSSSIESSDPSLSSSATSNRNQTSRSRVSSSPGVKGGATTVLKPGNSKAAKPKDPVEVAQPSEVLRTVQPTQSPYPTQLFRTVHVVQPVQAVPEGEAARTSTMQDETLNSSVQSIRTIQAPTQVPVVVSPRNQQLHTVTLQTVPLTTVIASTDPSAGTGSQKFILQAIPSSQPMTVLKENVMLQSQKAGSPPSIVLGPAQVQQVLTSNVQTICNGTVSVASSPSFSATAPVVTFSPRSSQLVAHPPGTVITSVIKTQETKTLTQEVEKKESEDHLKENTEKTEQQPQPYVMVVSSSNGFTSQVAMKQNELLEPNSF
Method in brief: as §1

[6] = target: T5, EHF (Homo sapiens, UniProt Q9NZC4 1-300); conditions: protein: recombinant; tags: N-terminal GST; dsDNA, one strand shown
T5 sequence: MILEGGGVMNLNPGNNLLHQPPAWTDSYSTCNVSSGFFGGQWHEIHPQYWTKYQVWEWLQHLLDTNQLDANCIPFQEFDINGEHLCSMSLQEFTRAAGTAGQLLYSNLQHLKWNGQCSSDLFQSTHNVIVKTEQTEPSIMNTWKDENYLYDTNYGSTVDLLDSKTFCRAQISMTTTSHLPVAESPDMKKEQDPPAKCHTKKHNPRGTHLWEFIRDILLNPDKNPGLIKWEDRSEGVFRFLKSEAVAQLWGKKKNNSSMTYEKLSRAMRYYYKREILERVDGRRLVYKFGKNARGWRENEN
Method in brief: as §1

[7] = target: SPI1 (Homo sapiens, UniProt P17947 1-270); conditions: protein: recombinant; tags: N-terminal GST; dsDNA, one strand shown
Method in brief: as §1

[8] = target: SPIB (Homo sapiens, UniProt Q01892 1-262); conditions: protein: recombinant; tags: N-terminal GST; dsDNA, one strand shown
SPIB, sequence (Q01892 whole entry): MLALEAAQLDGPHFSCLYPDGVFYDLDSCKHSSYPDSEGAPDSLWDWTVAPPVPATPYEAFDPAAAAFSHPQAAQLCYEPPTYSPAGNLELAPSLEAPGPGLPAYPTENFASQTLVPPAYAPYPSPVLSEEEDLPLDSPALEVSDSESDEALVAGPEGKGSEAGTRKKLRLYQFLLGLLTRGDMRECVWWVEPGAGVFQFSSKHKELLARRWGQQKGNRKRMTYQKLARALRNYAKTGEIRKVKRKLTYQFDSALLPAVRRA
Method in brief: as §1

[9] = target: T6, ELK3 (Homo sapiens, UniProt P41970 1-407); conditions: protein: recombinant; tags: N-terminal GST; dsDNA, one strand shown
T6 sequence: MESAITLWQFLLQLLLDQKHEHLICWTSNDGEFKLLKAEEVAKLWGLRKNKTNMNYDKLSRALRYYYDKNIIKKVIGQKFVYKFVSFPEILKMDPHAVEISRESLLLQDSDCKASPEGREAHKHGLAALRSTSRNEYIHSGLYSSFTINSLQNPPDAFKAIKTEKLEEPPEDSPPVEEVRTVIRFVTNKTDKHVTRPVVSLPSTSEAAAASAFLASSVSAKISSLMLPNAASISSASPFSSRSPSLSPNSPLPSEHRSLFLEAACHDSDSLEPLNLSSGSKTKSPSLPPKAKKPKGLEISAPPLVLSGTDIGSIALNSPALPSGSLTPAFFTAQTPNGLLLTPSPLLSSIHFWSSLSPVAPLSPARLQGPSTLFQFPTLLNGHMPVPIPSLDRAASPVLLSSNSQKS
Method in brief: as §1

[10] = target: T7, FEV (Homo sapiens, UniProt Q99581 1-238); conditions: protein: recombinant; tags: N-terminal GST; dsDNA, one strand shown
T7 sequence: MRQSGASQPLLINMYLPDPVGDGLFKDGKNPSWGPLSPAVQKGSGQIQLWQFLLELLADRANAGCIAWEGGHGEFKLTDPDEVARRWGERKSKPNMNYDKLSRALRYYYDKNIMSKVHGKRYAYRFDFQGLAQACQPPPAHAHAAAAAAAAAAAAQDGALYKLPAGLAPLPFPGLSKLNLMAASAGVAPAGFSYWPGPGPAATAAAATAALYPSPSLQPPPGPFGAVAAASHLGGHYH
Method in brief: as §1

[11] = target: ETV5 (Homo sapiens, UniProt P41161 1-510); conditions: protein: recombinant; tags: N-terminal GST; dsDNA, one strand shown
ETV5, sequence (P41161 whole entry): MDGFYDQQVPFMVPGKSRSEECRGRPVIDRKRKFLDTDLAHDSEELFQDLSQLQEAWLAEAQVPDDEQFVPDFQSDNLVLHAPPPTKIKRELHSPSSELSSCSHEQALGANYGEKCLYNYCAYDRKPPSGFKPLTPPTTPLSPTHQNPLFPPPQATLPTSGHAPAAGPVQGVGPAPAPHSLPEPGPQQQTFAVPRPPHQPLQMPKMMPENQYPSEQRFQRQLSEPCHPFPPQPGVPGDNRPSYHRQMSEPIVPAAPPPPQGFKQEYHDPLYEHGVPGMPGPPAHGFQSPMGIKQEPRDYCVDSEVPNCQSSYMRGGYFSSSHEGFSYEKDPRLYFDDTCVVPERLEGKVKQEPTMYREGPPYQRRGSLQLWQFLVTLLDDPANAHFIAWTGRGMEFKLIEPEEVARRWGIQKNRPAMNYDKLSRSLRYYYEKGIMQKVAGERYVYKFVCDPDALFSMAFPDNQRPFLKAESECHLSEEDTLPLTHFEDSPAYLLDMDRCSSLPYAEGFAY
Method in brief: as §1

[12] = target: HSF1 (Homo sapiens, UniProt Q00613 1-529); conditions: protein: recombinant; tags: N-terminal GST; chain copies: 3; dsDNA, one strand shown
HSF1, sequence (Q00613 whole entry): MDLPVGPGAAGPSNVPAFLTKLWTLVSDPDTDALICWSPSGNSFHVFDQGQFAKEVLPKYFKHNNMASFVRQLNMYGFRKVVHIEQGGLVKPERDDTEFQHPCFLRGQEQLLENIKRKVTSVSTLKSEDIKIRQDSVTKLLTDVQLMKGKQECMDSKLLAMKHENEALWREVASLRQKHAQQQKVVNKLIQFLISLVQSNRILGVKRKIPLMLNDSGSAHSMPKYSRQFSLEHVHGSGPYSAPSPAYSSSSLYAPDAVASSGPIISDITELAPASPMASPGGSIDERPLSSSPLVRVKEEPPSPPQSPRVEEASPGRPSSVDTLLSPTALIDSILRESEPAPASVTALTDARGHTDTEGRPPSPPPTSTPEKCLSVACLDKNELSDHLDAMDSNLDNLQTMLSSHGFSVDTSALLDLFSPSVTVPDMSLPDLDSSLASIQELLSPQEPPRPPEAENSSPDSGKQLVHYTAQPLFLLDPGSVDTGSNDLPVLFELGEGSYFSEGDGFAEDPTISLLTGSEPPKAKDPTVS
Method in brief: as §1

[13] = target: T8, SPIC (Homo sapiens, UniProt Q8N5J4 1-248); conditions: protein: recombinant; tags: N-terminal GST; dsDNA, one strand shown
T8 sequence: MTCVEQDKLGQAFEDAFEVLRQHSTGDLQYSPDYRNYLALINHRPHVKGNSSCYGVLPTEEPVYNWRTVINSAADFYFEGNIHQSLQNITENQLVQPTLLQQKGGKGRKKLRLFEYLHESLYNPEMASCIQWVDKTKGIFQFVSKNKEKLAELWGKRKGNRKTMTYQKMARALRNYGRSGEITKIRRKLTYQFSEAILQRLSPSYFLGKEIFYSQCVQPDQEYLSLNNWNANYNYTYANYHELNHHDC
Method in brief: as §1

[14] = target: ELF4 (Homo sapiens, UniProt Q99607 1-663); conditions: protein: recombinant; tags: N-terminal GST; dsDNA, one strand shown
ELF4, sequence (Q99607 whole entry): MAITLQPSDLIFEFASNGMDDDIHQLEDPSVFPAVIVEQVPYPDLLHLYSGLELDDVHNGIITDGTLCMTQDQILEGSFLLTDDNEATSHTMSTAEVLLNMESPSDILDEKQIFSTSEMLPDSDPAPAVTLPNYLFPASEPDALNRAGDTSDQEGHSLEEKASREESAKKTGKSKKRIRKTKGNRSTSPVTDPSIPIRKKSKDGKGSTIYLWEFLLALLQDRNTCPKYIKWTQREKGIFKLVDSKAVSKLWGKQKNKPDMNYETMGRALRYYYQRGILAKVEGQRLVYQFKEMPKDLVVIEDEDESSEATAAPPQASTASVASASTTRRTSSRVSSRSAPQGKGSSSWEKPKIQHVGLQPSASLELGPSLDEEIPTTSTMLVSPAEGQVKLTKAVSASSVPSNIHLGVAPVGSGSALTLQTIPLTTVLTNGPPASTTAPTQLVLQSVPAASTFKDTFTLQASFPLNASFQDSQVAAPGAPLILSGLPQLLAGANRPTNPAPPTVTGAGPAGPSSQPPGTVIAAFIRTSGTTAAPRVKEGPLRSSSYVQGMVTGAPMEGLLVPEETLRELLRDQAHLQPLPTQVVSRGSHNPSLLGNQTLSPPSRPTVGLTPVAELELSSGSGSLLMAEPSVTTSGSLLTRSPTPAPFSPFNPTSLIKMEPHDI
Method in brief: as §1

[15] = target: T9, ETV2 (Homo sapiens, UniProt O00321 1-342); conditions: protein: recombinant; tags: N-terminal GST; dsDNA, one strand shown
T9 sequence: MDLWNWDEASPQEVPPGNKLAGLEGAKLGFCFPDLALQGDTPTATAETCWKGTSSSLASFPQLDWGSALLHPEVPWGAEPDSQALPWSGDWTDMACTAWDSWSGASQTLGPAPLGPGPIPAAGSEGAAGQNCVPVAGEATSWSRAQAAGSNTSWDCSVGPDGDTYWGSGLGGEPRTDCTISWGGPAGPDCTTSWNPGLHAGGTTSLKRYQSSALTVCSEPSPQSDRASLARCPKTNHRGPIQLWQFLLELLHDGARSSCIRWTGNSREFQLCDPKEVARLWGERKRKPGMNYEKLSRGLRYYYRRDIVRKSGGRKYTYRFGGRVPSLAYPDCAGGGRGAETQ
Method in brief: as §1

[16] = target: CRX (Homo sapiens, UniProt O43186 1-299); conditions: protein: recombinant; tags: N-terminal GST; dsDNA, one strand shown
CRX, sequence (O43186 whole entry): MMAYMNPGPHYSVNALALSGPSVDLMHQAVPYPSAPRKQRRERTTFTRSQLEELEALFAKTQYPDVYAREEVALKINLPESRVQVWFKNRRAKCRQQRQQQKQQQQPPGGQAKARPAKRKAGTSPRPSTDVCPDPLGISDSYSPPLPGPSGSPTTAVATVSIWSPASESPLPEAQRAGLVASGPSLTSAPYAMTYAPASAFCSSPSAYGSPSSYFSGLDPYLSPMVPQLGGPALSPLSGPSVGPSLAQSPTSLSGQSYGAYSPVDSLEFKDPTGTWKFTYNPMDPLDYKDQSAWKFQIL
Method in brief: as §1

[17] = target: ETV1 (Homo sapiens, UniProt P50549 1-477); conditions: protein: recombinant; tags: N-terminal GST; dsDNA, one strand shown
ETV1, sequence (P50549 whole entry): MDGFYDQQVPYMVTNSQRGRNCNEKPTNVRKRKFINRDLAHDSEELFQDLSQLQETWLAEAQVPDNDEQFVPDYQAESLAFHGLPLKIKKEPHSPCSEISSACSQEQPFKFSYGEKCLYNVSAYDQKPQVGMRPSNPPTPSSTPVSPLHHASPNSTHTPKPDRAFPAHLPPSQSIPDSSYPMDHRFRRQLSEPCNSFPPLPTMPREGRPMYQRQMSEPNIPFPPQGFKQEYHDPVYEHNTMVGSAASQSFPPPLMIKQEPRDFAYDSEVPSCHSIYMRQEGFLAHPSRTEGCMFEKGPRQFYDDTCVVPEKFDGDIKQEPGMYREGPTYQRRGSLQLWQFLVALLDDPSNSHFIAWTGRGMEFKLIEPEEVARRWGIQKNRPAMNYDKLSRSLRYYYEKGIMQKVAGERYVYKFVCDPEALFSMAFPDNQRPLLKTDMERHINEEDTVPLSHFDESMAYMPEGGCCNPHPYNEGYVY
Method in brief: as §1

[18] = target: T10, ELF3 (Homo sapiens, UniProt P78545 1-371); conditions: protein: recombinant; tags: N-terminal GST; dsDNA, one strand shown
T10 sequence: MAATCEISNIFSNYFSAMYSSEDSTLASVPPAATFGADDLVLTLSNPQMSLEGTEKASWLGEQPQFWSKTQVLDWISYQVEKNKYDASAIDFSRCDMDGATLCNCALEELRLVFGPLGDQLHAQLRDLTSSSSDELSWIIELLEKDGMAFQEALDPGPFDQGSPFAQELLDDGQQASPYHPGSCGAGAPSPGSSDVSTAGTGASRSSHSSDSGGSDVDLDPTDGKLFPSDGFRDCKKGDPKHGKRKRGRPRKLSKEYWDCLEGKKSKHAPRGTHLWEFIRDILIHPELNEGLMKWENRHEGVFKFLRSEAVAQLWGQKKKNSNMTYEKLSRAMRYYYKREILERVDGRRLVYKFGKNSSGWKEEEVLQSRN
Method in brief: as §1

Row | Sequence | binding signal [1] | binding signal [2] | binding signal [3] | binding signal [4] | binding signal [5] | binding signal [6] | binding signal [7] | binding signal [8] | binding signal [9] | binding signal [10] | binding signal [11] | binding signal [12] | binding signal [13] | binding signal [14] | binding signal [15] | binding signal [16] | binding signal [17] | binding signal [18]
1 | CGAGCT | 1.02 fold enrichment (6-mer frequency, TF over GST control) | 1.02 fold enrichment (6-mer frequency, TF over GST control) | 1.09 fold enrichment (6-mer frequency, TF over GST control) | 1.04 fold enrichment (6-mer frequency, TF over GST control) | 1.06 fold enrichment (6-mer frequency, TF over GST control) | 1.13 fold enrichment (6-mer frequency, TF over GST control) | 1.03 fold enrichment (6-mer frequency, TF over GST control) | 1.04 fold enrichment (6-mer frequency, TF over GST control) | 1.06 fold enrichment (6-mer frequency, TF over GST control) | 1.03 fold enrichment (6-mer frequency, TF over GST control) | 1.01 fold enrichment (6-mer frequency, TF over GST control) | 1.24 fold enrichment (6-mer frequency, TF over GST control) | 1.25 fold enrichment (6-mer frequency, TF over GST control) | 1.07 fold enrichment (6-mer frequency, TF over GST control) | 1.05 fold enrichment (6-mer frequency, TF over GST control) | 1.04 fold enrichment (6-mer frequency, TF over GST control) | 1.15 fold enrichment (6-mer frequency, TF over GST control) | –
2 | TCTAGG | 1.12 fold enrichment (6-mer frequency, TF over GST control) | – | 1.1 fold enrichment (6-mer frequency, TF over GST control) | 1.02 fold enrichment (6-mer frequency, TF over GST control) | 1.05 fold enrichment (6-mer frequency, TF over GST control) | – | – | 1.11 fold enrichment (6-mer frequency, TF over GST control) | 1.07 fold enrichment (6-mer frequency, TF over GST control) | – | 1.05 fold enrichment (6-mer frequency, TF over GST control) | 1.7 fold enrichment (6-mer frequency, TF over GST control) | 1.24 fold enrichment (6-mer frequency, TF over GST control) | 1.13 fold enrichment (6-mer frequency, TF over GST control) | 1.11 fold enrichment (6-mer frequency, TF over GST control) | 1.27 fold enrichment (6-mer frequency, TF over GST control) | – | 1.07 fold enrichment (6-mer frequency, TF over GST control)
